# Most compounds without a hit are left out; they make up all but 4% or so of the library.
# Peg3 prom inh = reduces Peg3 promoter-driven luciferase expression in HeLa | HeLa PEG-Prom luciferase reporter, luminescence, overnight | inhibition, % at 20 µM | hit rate 1.7% among 360,000;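 active = inhibition of at least 50% at 20 µM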
# HIF-2a inh = blocks HIF-2a reporter activity | 786-0 RCC cells HIF-2a reporter, luciferase luminescence, overnight | inhibition, % at 18.8 µM | hit rate 0.72% among 360,000 | AID 624352;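 active = inhibition of the luminescence signal of 40% or more relative to plate controls, in a single-dose primary screen at 18.75 µM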
# TROY signal inh = inhibitors of TROY-dependent NF-kB signaling. hit rate 0.98% among 360,000. Q293 LMP1-TROYcd NF-kB luciferase reporter, 4 h. inhibition, % at 10 µM;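 active = compounds whose plate-normalised and pattern-corrected inhibition of the luciferase reporter signal at the single screening dose is 50% or more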
# TWEAK-Fn14 inh = inhibitors of TWEAK-Fn14 interaction signaling; inhibition, % at 10 µM; hit rate 2% among 360,000; TWEAK-stimulated Fn14 reporter cells, luciferase luminescence, 8 h; in the data active = inhibition above about 50%
# KKLEB cytotox = counter-screen for CF NF-kB inhibitors: cytotoxicity | KKLEB CF airway cells viability, ATPlite luminescence, overnight; hits give low values; cells stimulated with P. aeruginosa culture filtrate | activity change (cytotoxicity), % at 5 µM | hit rate 0.36% among 360,000 | AID 602141;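 active = corrected activity change at or below -50% at 5 µM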
# CF NFkB block = inhibitors of cystic fibrosis induced NF-kB; AID 588850; inhibition, % at 5 µM; hit rate 0.86% among 360,000; KKLEB NF-kB-GFP reporter, PAF-induced, GFP fluorescence overnight;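 active = at least 50% inhibition at 5 µM, scaled per plate between neutral and stimulator controls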;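 also: PAF is a Pseudomonas aeruginosa culture filtrate used as stimulus; plate controls were PAF-stimulated DMSO wells for no effect and unstimulated DMSO wells for full effect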
# Mdm2 MdmX conf = confirmation of inhibitors of human Mdm2/MdmX interaction, set 2. shares compounds with HIF-2a inh. SaOS-2 split-luciferase Mdm2/MdmX complementation, luminescence. inhibition, % at 8 µM. hit rate 99% among 740. AID 504601;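 active = mean inhibition of the luminescence signal across two replicates at or above 26 percent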
# HIF-2a conf = HIF-2a inhibition, single concentration confirmation. inhibition, % at 18.8 µM. shares compounds with HIF-2a inh. 786-0 RCC cells, HIF-2a luciferase reporter luminescence, overnight. hit rate 56% among 1,800;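 active = mean inhibition across four replicates of at least 40 percent at the single tested concentration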
# HIF-1a counter = HIF-1a inhibition counter-screen for HIF-2a hits; shares compounds with HIF-2a inh; inhibition, % at 18.8 µM; AID 651589; hit rate 72% among 1,800; MiaPaCa-2 HIF-1a luciferase reporter, desferoxamine, overnight;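 active = mean inhibition of the reporter signal across four replicates at the single tested dose of 50% or more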
# The depositor's hits bear a star; · = no result given; ! = not active in a repeat.
SMILES,Peg3 prom inh,HIF-2a inh,TROY signal inh,TWEAK-Fn14 inh,KKLEB cytotox,CF NFkB block,Mdm2 MdmX conf,HIF-2a conf,HIF-1a counter
CCN1CCN(c2sc(S(C)(=O)=O)nc2S(=O)(=O)c2ccc(C)cc2)CC1,18,11,6,13,-15,27,·,·,·
C/C(=N\NC(=O)c1cc(C2CC2)nc2ccccc12)c1ccc(C)s1,20,20,-9,-12,-1,-4,·,·,·
COc1ccc(Oc2ccc(/C=C/C(=O)c3ccc(O)cc3)cc2[N+](=O)[O-])cc1,108*,91*,77*,69*,-20,35,·,37,104*
Cc1ccccc1NC1=NC(=S)N(c2ccccc2)C12CCOC(C)(C)C2 (configuration not stated),2,0,-21,2,-30,12,·,·,·
CC1(C(=O)NS(=O)(=O)Cc2cccc(Cl)c2)CCN1C(=O)CC1CCCC1 (configuration not stated),-10,5,2,-10,-21,9,·,·,·
COc1ccc(C(=O)Nn2c(SCC(=O)N3CCC(C)CC3)nc3ccccc3c2=O)cc1,68*,51*,81*,97*,1,-8,·,67*,78*
Cc1ccc(C(=O)c2c(NC(=O)CSc3nnc(N)s3)sc3c2CCCC3)cc1,12,61*,-14,50,8,-7,·,2,63*
COc1ccc(NC(=O)c2cc([N+](=O)[O-])ccc2O)cc1,83*,71*,87*,104*,6,37,·,86*,102*
O=C(CN(c1ccc(Br)cc1)S(=O)(=O)c1ccc(Cl)c([N+](=O)[O-])c1)NCC1CCCO1 (configuration not stated),95*,86*,13,55*,-13,48,·,32,103*
CCS(=O)(=O)c1ncc(Cl)c(C(=O)Nc2ccc(S(=O)(=O)N3CCCC(C)C3)cc2)n1 (configuration not stated),105*,89*,85*,96*,-109*,97*,103*,98*,106*
COc1ccc(C2C(O)C(c3c[nH]c4ccccc34)=NN2C(=O)CCl)cc1 (configuration not stated),117*,93*,-26,94*,-89*,98*,·,88*,106*
CCC(=O)N1CCC1(C)C(=O)Nc1ccc2c(c1)CCN2C(C)=O (configuration not stated),-9,1,0,-6,-4,5,·,·,·
CC1CC(C)C(=NNC(N)=O)C(C(O)CC2CCC(=O)NC2=O)C1 (configuration not stated),37,49*,24,-8,-6,54*,·,19,41
COc1cccc(CC(=O)OC(C)C(=O)Nc2ncc(Cl)cc2Cl)c1 (configuration not stated),14,4,3,12,4,-3,·,·,·
CC[C@@]12C(=O)N(c3cccc(Cl)c3)C(=O)N1[C@H](c1ccc(Br)cc1)[C@@H]1C(=O)N(C(C)(C)C)C(=O)[C@@H]12,-6,-15,-5,13,3,4,·,·,·
COC(=O)[C@@]1(Cc2ccc(OC)cc2)[C@@H]2C(=CC(=O)[C@H]2CC(=O)C(=O)N2CCCC2)CN1C(=O)c1ccccc1,16,77*,11,42,-5,28,·,69*,84*
CCOc1ccc(Oc2cc(NC(=O)c3ccco3)cc([N+](=O)[O-])c2)cc1,-10,-4,-32,-1,1,-17,·,·,·
Cc1ccccc1OCc1n(CC(=O)OC2CC(C)CCC2C(C)C)c2ccccc2[n+]1C (configuration not stated),102*,94*!,64*,83*!,-83*,83*,102*,37,107*
Cn1nnnc1Sc1ncnc2scc(-c3ccc(C(F)(F)F)cc3)c12,97*,94*,55*,93*,-59*,72*,100*,98*,102*
O=C(/C=C/c1ccccc1Cl)c1cccnc1,16,17,23,6,7,-2,·,·,·
CC1CCC(C(C)C)C(OC(=O)Cn2c(-c3ccc(Br)cc3)[n+](C)c3ccccc32)C1 (configuration not stated),96*!,-29,39,56*!,-57*!,54*,103*,·,·
CCOc1ccc(C(=O)CSCCC(=O)O)cc1,5,78*,22,49,0,9,·,82*,61*
CCn1cc(C(=O)N[C@H](C(=O)NCCN2CCOCC2)C(C)C)c(=O)c2cc3c(cc21)OCO3,21,4,-2,0,12,-6,·,·,·

# Screening data deposited in PubChem BioAssay by Sanford-Burnham Center for Chemical Genomics.
